# Laboratory results published in PubChem BioAssay AID651820 (National Center for Advancing Translational Sciences (NCATS), 2012).
# The whole screen tested about 340,000 compounds, of which about 12,000 (3.5%) were called active. Another 18% or so got no clear call; they are omitted. The entries come from a sample that favours actives as a whole. Entries that show only a call come without a potency. Some structures have more than one record in an assay (separate samples or runs), and their calls can disagree. Values without a mark were called inactive. Calls follow the shape of the dose curve; as a rule, active = well fitted inhibition curve with a large enough effect; inconclusive = small, poorly fitted or top-dose-only effect, or another doubt; inactive = no such curve, though single readings can be large or run the other way.
# Assay: qHTS Assay for Inhibitors of Hepatitis C Virus (HCV)
# Conditions: Huh7.5.1 HCVcc-Cre infection, luciferase reporter, 44 h; series mostly up to 41.8 µM
# Procedure, shortened: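 Seed cells (1,000/well) for 4 h; treat with compound and infect with HCVcc-Cre, moi about 0.5. Incubate 44 h, then detect luciferase activity.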
# Potency is read from the fitted curve at half-maximal effect.
SMILES,Potency,"activity change, negative = inhibition"
C[C@@H]1CN([C@H](C)CO)C(=O)c2cc(NC(=O)NC3CCCCC3)ccc2O[C@H]1CN(C)S(C)(=O)=O,inactive,
CCCCCC(O)c1cccc(OCc2ccc3ccccc3n2)c1 (stereo unspecified),14.1 µM (active),0.332% [at 8.37 µM]
COc1ccc(-c2cc(C(F)(F)F)nc(S(C)(=O)=O)n2)cc1OC,10 µM (active),
O=C(CCCOc1ccccc1)NNC(=O)c1ccc(Cl)cc1,inactive,
COC(=O)c1ccc(SCc2ccccc2)nc1,inactive,
COc1ccc(CC(=O)Nc2nc(-c3ccc(F)c(F)c3)cs2)cc1OC,4.47 µM (active),
COC(=O)c1sc2ncccc2c1OCc1ccc(Cl)cc1Cl,inactive,
CN(C)C(=O)CCc1ccc2c3c([nH]c2c1)[C@]1(C)[C@@H](C(=O)N2CCOCC2)C[C@H](CC(=O)NCCc2ccccn2)C(=O)N1CC3,inactive,
CN(c1ccccc1)S(=O)(=O)c1cc(C(=O)N2CCN(c3ncccn3)CC2)ccc1Cl,inactive,
c1ccc(-c2nnc(N3CCOCC3)c3ccccc23)cc1,inactive,
CC(=O)c1ccc2c(c1)c1ccccc1n2CC(C)C,2.51 µM (active),
O=C(NCC1(N2CCCCC2)CCCCC1)c1ccc(NS(=O)(=O)c2ccc(F)cc2)cc1,inactive,
Cc1sc2c(c1C)c(=O)n(-c1ccccc1)c(=O)n2CC(=O)NCC1CCCO1 (stereo unspecified),inactive,
CCc1cccc(C)c1NS(=O)(=O)c1cc(Br)cnc1N,11.2 µM (active),
COc1ccccc1CNC(=O)CCCN1C(=O)NC2(CCCC2)C1=O,inactive,
C=CC(=O)Nc1ccc(Nc2ccnc(Nc3ccc(N4CCN(C)CC4)cc3)n2)cc1,,29.9% [at 8.37 µM]
CN(C)c1ccc(CSc2ccccc2)cc1,inactive,
Cc1noc(C)c1S(=O)(=O)N1CCCC(C(=O)Nc2nccs2)C1 (stereo unspecified),inactive,
O=C(O[C@@H]1[C@H](Cc2ccccc2)NS(=O)(=O)[C@H]2C[C@@H]3C=C[C@]12O3)c1ccccc1Br,inactive,
Cc1cccn2c(=O)c3cc(C(=O)NCC4CCCO4)c(=N)n(Cc4ccc(F)cc4)c3nc12 (stereo unspecified),5.62 µM (active),
COCC(C)NCc1cc(Br)ccc1OC (stereo unspecified),inactive,
C/C(=N\Nc1ccccc1)c1cccs1,inactive,
Cc1ccc(S(=O)(=O)NC(=O)Nc2nc(-c3ccc(F)c(F)c3)cs2)cc1,inactive,
COc1cc(/C=N/O)cc(Br)c1OS(=O)(=O)c1ccc(C)cc1,inactive,
COc1cc(OC)cc(-c2c(C#Cc3ccsc3)c3cc(-c4ccc(SC)cc4)ccc3n2C)c1,inactive,
O=C(Nc1ccc(NC(=O)c2ccc3c(c2)OCO3)cc1)c1cccc(Cl)c1,inactive,
Cc1cc(C(=O)O)ccc1[N+](=O)[O-],inactive,
CC(C)(C)OC(=O)C[C@@H]1C/C=C\C[C@@H](CC(=O)N[C@H](CO)Cc2ccccc2)C(=O)NCCOC1=O,inactive,
Cc1cc(C(=O)OCC(=O)Nc2ccccc2Cl)c(C)o1,inactive,
Cn1c2ccccc2c(=O)c2c(=O)n(Cc3ccco3)c(COc3ccccc3)nc21,inactive,
